# Reference: PMC11006913
# What was measured:
# [1] = target: HOXB4 (Homo sapiens, UniProt P17483 148-234); test: PBM; 200 nM protein, PBS; conditions: dsDNA, one strand shown
# [2] = target: HOXB4 (Homo sapiens, UniProt P17483 148-234, V174I); test: PBM; 200 nM protein, PBS; conditions: dsDNA, one strand shown
# Chain of HOXB4 (Homo sapiens, UniProt P17483 148-234, V174I) (P17483 148-234 V174I): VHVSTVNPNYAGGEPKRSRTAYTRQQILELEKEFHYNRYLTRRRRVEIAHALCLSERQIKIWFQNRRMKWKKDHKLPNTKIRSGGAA
# Chain of HOXB4 (Homo sapiens, UniProt P17483 148-234) (P17483 148-234): as the sequence (P17483 148-234 V174I) above, with I27V counted along it
Sequence,binding signal [1],binding signal [2]
CCCGTGCG,"7.96 upbm affinity estimate (log intensity, higher = more binding, comparable within an allelic series)","7.88 upbm affinity estimate (log intensity, higher = more binding, comparable within an allelic series)"
CACGCCGA,"7.66 upbm affinity estimate (log intensity, higher = more binding, comparable within an allelic series)","7.67 upbm affinity estimate (log intensity, higher = more binding, comparable within an allelic series)"
CGTCGTTA,"10.9 upbm affinity estimate (log intensity, higher = more binding, comparable within an allelic series)","11 upbm affinity estimate (log intensity, higher = more binding, comparable within an allelic series)"
ACTATATG,"9.48 upbm affinity estimate (log intensity, higher = more binding, comparable within an allelic series)","9.35 upbm affinity estimate (log intensity, higher = more binding, comparable within an allelic series)"
GAATGAAC,"8.91 upbm affinity estimate (log intensity, higher = more binding, comparable within an allelic series)","8.78 upbm affinity estimate (log intensity, higher = more binding, comparable within an allelic series)"
ATCGTTCC,"9.81 upbm affinity estimate (log intensity, higher = more binding, comparable within an allelic series)","9.76 upbm affinity estimate (log intensity, higher = more binding, comparable within an allelic series)"
CCGGTGAG,"7.55 upbm affinity estimate (log intensity, higher = more binding, comparable within an allelic series)","7.62 upbm affinity estimate (log intensity, higher = more binding, comparable within an allelic series)"
CCTCACCG,"7.41 upbm affinity estimate (log intensity, higher = more binding, comparable within an allelic series)","7.32 upbm affinity estimate (log intensity, higher = more binding, comparable within an allelic series)"
GCTCCCCC,"7.43 upbm affinity estimate (log intensity, higher = more binding, comparable within an allelic series)","7.43 upbm affinity estimate (log intensity, higher = more binding, comparable within an allelic series)"
GGACCGAC,"7.66 upbm affinity estimate (log intensity, higher = more binding, comparable within an allelic series)","7.41 upbm affinity estimate (log intensity, higher = more binding, comparable within an allelic series)"
CACGTGCG,"7.64 upbm affinity estimate (log intensity, higher = more binding, comparable within an allelic series)","7.71 upbm affinity estimate (log intensity, higher = more binding, comparable within an allelic series)"
CACGAGCC,"7.81 upbm affinity estimate (log intensity, higher = more binding, comparable within an allelic series)","7.69 upbm affinity estimate (log intensity, higher = more binding, comparable within an allelic series)"
CCTGATTA,"11.8 upbm affinity estimate (log intensity, higher = more binding, comparable within an allelic series)","12.4 upbm affinity estimate (log intensity, higher = more binding, comparable within an allelic series)"
AATACAAG,"9.55 upbm affinity estimate (log intensity, higher = more binding, comparable within an allelic series)","9.49 upbm affinity estimate (log intensity, higher = more binding, comparable within an allelic series)"
GCAATTTA,"11.5 upbm affinity estimate (log intensity, higher = more binding, comparable within an allelic series)","11.7 upbm affinity estimate (log intensity, higher = more binding, comparable within an allelic series)"
AGAAATAA,"10.1 upbm affinity estimate (log intensity, higher = more binding, comparable within an allelic series)","10.1 upbm affinity estimate (log intensity, higher = more binding, comparable within an allelic series)"
TGGCATAA,"10 upbm affinity estimate (log intensity, higher = more binding, comparable within an allelic series)","9.76 upbm affinity estimate (log intensity, higher = more binding, comparable within an allelic series)"
CCTGCGTC,"7.55 upbm affinity estimate (log intensity, higher = more binding, comparable within an allelic series)","7.44 upbm affinity estimate (log intensity, higher = more binding, comparable within an allelic series)"
TAGATTGA,"10.2 upbm affinity estimate (log intensity, higher = more binding, comparable within an allelic series)","10.3 upbm affinity estimate (log intensity, higher = more binding, comparable within an allelic series)"
CGCCGACG,"7.65 upbm affinity estimate (log intensity, higher = more binding, comparable within an allelic series)","7.86 upbm affinity estimate (log intensity, higher = more binding, comparable within an allelic series)"
CAGCGGAC,"7.6 upbm affinity estimate (log intensity, higher = more binding, comparable within an allelic series)","7.43 upbm affinity estimate (log intensity, higher = more binding, comparable within an allelic series)"
GGCTAATA,"11.6 upbm affinity estimate (log intensity, higher = more binding, comparable within an allelic series)","11.9 upbm affinity estimate (log intensity, higher = more binding, comparable within an allelic series)"
ACGCAATA,"9.72 upbm affinity estimate (log intensity, higher = more binding, comparable within an allelic series)","9.78 upbm affinity estimate (log intensity, higher = more binding, comparable within an allelic series)"
AGACCCGA,"7.82 upbm affinity estimate (log intensity, higher = more binding, comparable within an allelic series)","7.69 upbm affinity estimate (log intensity, higher = more binding, comparable within an allelic series)"
CAGGACGC,"7.75 upbm affinity estimate (log intensity, higher = more binding, comparable within an allelic series)","7.46 upbm affinity estimate (log intensity, higher = more binding, comparable within an allelic series)"
AACCCCCC,"7.54 upbm affinity estimate (log intensity, higher = more binding, comparable within an allelic series)","7.42 upbm affinity estimate (log intensity, higher = more binding, comparable within an allelic series)"
CCAGTTGC,"7.75 upbm affinity estimate (log intensity, higher = more binding, comparable within an allelic series)","7.61 upbm affinity estimate (log intensity, higher = more binding, comparable within an allelic series)"
CATCAGCG,"10.1 upbm affinity estimate (log intensity, higher = more binding, comparable within an allelic series)","10.3 upbm affinity estimate (log intensity, higher = more binding, comparable within an allelic series)"
AATGTACC,"10.2 upbm affinity estimate (log intensity, higher = more binding, comparable within an allelic series)","10.3 upbm affinity estimate (log intensity, higher = more binding, comparable within an allelic series)"
ACAACGAT,"9.88 upbm affinity estimate (log intensity, higher = more binding, comparable within an allelic series)","9.27 upbm affinity estimate (log intensity, higher = more binding, comparable within an allelic series)"
